# Reference: PubChem BioAssay AID1159580 (chemical genetic matrix, 2015)
# Out of some 5,500 compounds screened, about 2,000 (36%) were called active. Not shown: some 18% with an inconclusive outcome. Some of the results follow. A number with no mark means an inactive call. Cut-off read from the data, not from the text of the source: active = normalized growth mostly below about 0.91 (no sharp cut-off); inconclusive = no clear call, values can overlap the other calls; inactive = mostly above about 0.92.
# Assay: chemical genetic growth profiling, strain panel (AID 1159580);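 note: tested at 20 µM; growth read once vehicle control cultures reached saturation at 30 °C; 1 = growth at the plate median or of vehicle wells; lower values mean less growth of the strain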
# Settings: growth OD
smiles,measurement,setting,value
O=c1oc2c(O)c(O)cc3c(=O)oc4c(O)c(O)cc1c4c23,normalized growth,"S. cerevisiae deletion strains, locus YJR075W, strain HOC1, active compounds read low",0.684 (active)
same,normalized growth,"S. cerevisiae deletion strains, locus YKL009W, strain mrt4, active compounds read low",0.978
same,normalized growth,"S. cerevisiae deletion strains, locus YKL068W, active compounds read low",0.994
same,normalized growth,"S. cerevisiae deletion strains, locus YKL085W, strain MDH1 (second series), active compounds read low",0.972
same,normalized growth,"S. cerevisiae deletion strains, locus YKL085W, strain MDH1, active compounds read low",0.972
same,normalized growth,"S. cerevisiae deletion strains, locus YKL160W, strain elf1, active compounds read low",0.82 (active)
same,normalized growth,"S. cerevisiae deletion strains, locus YKL190W, strain CNB1, active compounds read low",0.712 (active)
same,normalized growth,"S. cerevisiae deletion strains, locus YKR001C, strain vps1, active compounds read low",0.54 (active)
same,normalized growth,"S. cerevisiae deletion strains, locus YKR026C, strain gcn3, active compounds read low",0.992
same,normalized growth,"S. cerevisiae deletion strains, locus YKR091W, strain srl3, active compounds read low",0.924 (active)
same,normalized growth,"S. cerevisiae deletion strains, locus YLL001W, strain dnm1, active compounds read low",0.747 (active)
same,normalized growth,"S. cerevisiae deletion strains, locus YLL026W, active compounds read low",0.686 (active)
same,normalized growth,"S. cerevisiae deletion strains, locus YLL041C, strain sdh2, active compounds read low",0.904 (active)
same,normalized growth,"S. cerevisiae deletion strains, locus YLR027C, strain aat2, active compounds read low",0.772 (active)
same,normalized growth,"S. cerevisiae deletion strains, locus YLR039C, strain RIC1, active compounds read low",0.407 (active)
same,normalized growth,"S. cerevisiae deletion strains, locus YLR058C, strain SHM2, active compounds read low",0.578 (active)
same,normalized growth,"S. cerevisiae deletion strains, locus YLR102C, strain apc9, active compounds read low",0.933
same,normalized growth,"S. cerevisiae deletion strains, locus YLR113W, strain HOG1, active compounds read low",0.981
same,normalized growth,"S. cerevisiae deletion strains, locus YLR221C, strain rsa3, active compounds read low",0.717 (active)
same,normalized growth,"S. cerevisiae deletion strains, locus YLR258W, strain gsy2, active compounds read low",0.747 (active)
same,normalized growth,"S. cerevisiae deletion strains, locus YLR262C, strain YPT6 (second series), active compounds read low",0.648 (active)
same,normalized growth,"S. cerevisiae deletion strains, locus YLR262C, strain YPT6, active compounds read low",0.556 (active)
same,normalized growth,"S. cerevisiae deletion strains, locus YLR268W, strain sec22, active compounds read low",0.356 (active)
same,normalized growth,"S. cerevisiae deletion strains, locus YLR320W, strain mms22, active compounds read low",0.617 (active)
same,normalized growth,"S. cerevisiae deletion strains, locus YLR330W, strain CHS5, active compounds read low",0.584 (active)
same,normalized growth,"S. cerevisiae deletion strains, locus YLR342W, strain FKS1 (second series), active compounds read low",0.401 (active)
same,normalized growth,"S. cerevisiae deletion strains, locus YLR342W, strain FKS1, active compounds read low",0.628 (active)
same,normalized growth,"S. cerevisiae deletion strains, locus YLR357W, strain rsc2, active compounds read low",0.627 (active)
same,normalized growth,"S. cerevisiae deletion strains, locus YLR370C, strain arc18, active compounds read low",0.422 (active)
same,normalized growth,"S. cerevisiae deletion strains, locus YLR371W, strain rom2, active compounds read low",0.605 (active)
same,normalized growth,"S. cerevisiae deletion strains, locus YLR384C, strain iki3, active compounds read low",0.724 (active)
same,normalized growth,"S. cerevisiae deletion strains, locus YLR418C, strain cdc73, active compounds read low",0.366 (active)
same,normalized growth,"S. cerevisiae deletion strains, locus YML016C, strain PPZ1, active compounds read low",0.626 (active)
same,normalized growth,"S. cerevisiae deletion strains, locus YML032C, strain rad52, active compounds read low",0.66 (active)
same,normalized growth,"S. cerevisiae deletion strains, locus YML120C, strain ndi1, active compounds read low",0.581 (active)
same,normalized growth,"S. cerevisiae deletion strains, locus YML124C, strain tub3, active compounds read low",0.778 (active)
same,normalized growth,"S. cerevisiae deletion strains, locus YMR058W, strain fet3, active compounds read low",0.848 (active)
same,normalized growth,"S. cerevisiae deletion strains, locus YMR078C, strain ctf18, active compounds read low",0.875 (active)
same,normalized growth,"S. cerevisiae deletion strains, locus YMR125W, strain sto1, active compounds read low",1
same,normalized growth,"S. cerevisiae deletion strains, locus YMR129W, active compounds read low",0.886 (active)
same,normalized growth,"S. cerevisiae deletion strains, locus YMR205C, strain PFK2, active compounds read low",0.685 (active)
same,normalized growth,"S. cerevisiae deletion strains, locus YMR223W, strain ubp8, active compounds read low",0.612 (active)
same,normalized growth,"S. cerevisiae deletion strains, locus YMR231W, strain pep5, active compounds read low",0.728 (active)
same,normalized growth,"S. cerevisiae deletion strains, locus YMR263W, strain SAP30, active compounds read low",0.616 (active)
same,normalized growth,"S. cerevisiae deletion strains, locus YMR307W, strain GAS1, active compounds read low",0.731
same,normalized growth,"S. cerevisiae deletion strains, locus YNL067W, strain RPL9B, active compounds read low",0.572 (active)
same,normalized growth,"S. cerevisiae deletion strains, locus YNL071W, strain lat1, active compounds read low",0.86 (active)
same,normalized growth,"S. cerevisiae deletion strains, locus YNL128W, strain TEP1, active compounds read low",0.558 (active)
same,normalized growth,"S. cerevisiae deletion strains, locus YNL153C, strain GIM3, active compounds read low",0.492 (active)
same,normalized growth,"S. cerevisiae deletion strains, locus YNL183C, strain NPR1, active compounds read low",0.922
same,normalized growth,"S. cerevisiae deletion strains, locus YNL209W, strain ssb2, active compounds read low",0.444 (active)
same,normalized growth,"S. cerevisiae deletion strains, locus YNL233W, strain BNI4, active compounds read low",0.594 (active)
same,normalized growth,"S. cerevisiae deletion strains, locus YNL248C, strain rpa49, active compounds read low",0.912
same,normalized growth,"S. cerevisiae deletion strains, locus YNL250W, strain rad50, active compounds read low",0.947
same,normalized growth,"S. cerevisiae deletion strains, locus YNL271C, strain bni1, active compounds read low",0.885 (active)
same,normalized growth,"S. cerevisiae deletion strains, locus YNL298W, strain CLA4, active compounds read low",0.907 (active)
same,normalized growth,"S. cerevisiae deletion strains, locus YNL307C, strain MCK1, active compounds read low",0.787 (active)
same,normalized growth,"S. cerevisiae deletion strains, locus YNL322C, strain KRE1 (second series), active compounds read low",0.685 (active)
same,normalized growth,"S. cerevisiae deletion strains, locus YNR049C, strain mso1, active compounds read low",0.896 (active)
same,normalized growth,"S. cerevisiae deletion strains, locus YNR052C, strain pop2, active compounds read low",0.365 (active)
same,normalized growth,"S. cerevisiae deletion strains, locus YOL012C, strain htz1",0.268
same,normalized growth,"S. cerevisiae deletion strains, locus YOL147C, strain pex11, active compounds read low",0.658 (active)
same,normalized growth,"S. cerevisiae deletion strains, locus YOR001W, strain rrp6, active compounds read low",0.735 (active)
same,normalized growth,"S. cerevisiae deletion strains, locus YOR061W, strain CKA2, active compounds read low",0.618 (active)
same,normalized growth,"S. cerevisiae deletion strains, locus YOR069W, strain VPS5, active compounds read low",0.69 (active)
same,normalized growth,"S. cerevisiae deletion strains, locus YOR070C, strain gyp1, active compounds read low",0.593 (active)
same,normalized growth,"S. cerevisiae deletion strains, locus YOR080W, strain dia2, active compounds read low",0.638 (active)
same,normalized growth,"S. cerevisiae deletion strains, locus YOR083W, strain WHI5, active compounds read low",0.717 (active)
same,normalized growth,"S. cerevisiae deletion strains, locus YOR106W, strain vam3, active compounds read low",0.507 (active)
same,normalized growth,"S. cerevisiae deletion strains, locus YOR136W, strain idh2, active compounds read low",0.796 (active)
same,normalized growth,"S. cerevisiae deletion strains, locus YOR144C, strain elg1, active compounds read low",0.68 (active)
same,normalized growth,"S. cerevisiae deletion strains, locus YOR184W, strain ser1, active compounds read low",0.538 (active)
same,normalized growth,"S. cerevisiae deletion strains, locus YOR231W, strain MKK1, active compounds read low",0.972
same,normalized growth,"S. cerevisiae deletion strains, locus YOR265W, strain rbl2, active compounds read low",0.771 (active)
same,normalized growth,"S. cerevisiae deletion strains, locus YOR270C, strain vph1, active compounds read low",0.467 (active)
same,normalized growth,"S. cerevisiae deletion strains, locus YOR290C, strain snf2, active compounds read low",0.167 (active)
same,normalized growth,"S. cerevisiae deletion strains, locus YOR316C, strain cot1, active compounds read low",0.852 (active)
same,normalized growth,"S. cerevisiae deletion strains, locus YPL051W, strain arl3, active compounds read low",0.627 (active)
same,normalized growth,"S. cerevisiae deletion strains, locus YPL055C, strain LGE1, active compounds read low",0.624 (active)
same,normalized growth,"S. cerevisiae deletion strains, locus YPL078C, strain atp4, active compounds read low",0.767 (active)
same,normalized growth,"S. cerevisiae deletion strains, locus YPL106C, strain sse1, active compounds read low",0.809 (active)
same,normalized growth,"S. cerevisiae deletion strains, locus YPL240C, strain hsp82, active compounds read low",0.864 (active)
same,normalized growth,"S. cerevisiae deletion strains, locus YPL241C, strain CIN2, active compounds read low",0.816 (active)
same,normalized growth,"S. cerevisiae deletion strains, locus YPL256C, strain CLN2, active compounds read low",1.01
same,normalized growth,"S. cerevisiae deletion strains, locus YPR119W, strain clb2, active compounds read low",0.947
same,normalized growth,"S. cerevisiae deletion strains, locus YPR141C, strain kar3, active compounds read low",0.987
same,normalized growth,"S. cerevisiae deletion strains, locus YPR163C, strain tif3, active compounds read low",0.876 (active)
same,normalized growth,"S. cerevisiae deletion strains, locus YPR167C, strain met16, active compounds read low",0.725 (active)
same,normalized growth,"S. cerevisiae deletion strains, strain wtn01, active compounds read low",0.511 (active)
same,normalized growth,"S. cerevisiae strains, strain wild type, active compounds read low",0.605 (active)
